Active and inactive are the calls of the source. The calls were made as follows: active = hit-call score of the fitted dose curve at least 0.9, where 1 is the maximum; inactive = score below 0.9.

The nature of this experiment: STM_H9_OrnithineISnorm_perc: Stemina devTOX quickPredict H9 human embryonic stem cell (hESC)-based Assay for Ornithine (ORN) Metabolite Biomarker, Normalized (AID 2283712).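 Also: ornithine released into spent medium during last day measured by mass spectrometry.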 The source says:
STM_H9_secretome utilizes undifferentiated H9 cells to measure relative changes in two metabolites, ornithine (ORN) and cystine (CYSS) in the secretome, targeting a critical drop in the ORN/CYSS ratio as a biomarker for developmental toxicity.STM_H9_OrnithineISnorm is one of 10 components calculated in the STM_H9_secretome assay. It measures the integrated area of the endogenous ornithine normalized to the spiked-in isotopically labeled standard and to the median value of the 0.1% DMSO neutral control treatment using UPLC-HRMS technology.Data from the assay component STM_H9_OrnithineISnorm_perc was analyzed at the assay endpoint STM_H9_OrnithineISnorm_perc in the positive analysis fitting direction relative to DMSO as the negative control and baseline of activity. Using a type of binding reporter, gain or loss-of-signal activity can be used to understand relative metabolite change.
H9 hESCs maintained in a pluripotent state were exposed to test compound for 72h with chemical replenishment with media replacement every 24h. Cell-conditioned media from the final 24-h treatment period was collected for analysis of the targeted biomarker, and cell viability of the corresponding cell layer was assessed. The chemical library was tested in blinded fashion. Each test plate included 1uM Methotrexate (MTX; Selleck Chemicals, Houston, Texas) as a positive reference, 5 nM MTX as a negative reference, 0.1% DMSO as the neutral (vehicle) control, and sample-level media blanks.H9 cell-conditioned media from the final 24-h treatment period was collected for analysis of the targeted biomarker and cell viability was measured from the corresponding cell layer. Cell viability was measured using the CellTiter-Fluor assay (Promega, Madison, Wisconsin) based on proteolytic cleavage of a substrate to fluorescent signal proportional to the number of living cells. The cell viability Relative Fluorescence Unit (RFU) was background corrected and normalized to mean RFU of the neutral control (0.1% DMSO). The collected H9-cell-conditioned media samples were processed for targeted biomarker analysis as described (Palmer et al., 2013). Briefly, spent media samples were deproteinized (40% acetonitrile) and processed for UPLC-HRMS. Data acquisition was performed using 4 separate UPLC-HRMS systems, consisting of an Agilent 1290 Infinity LC system (Agilent Technologies) interfaced with an Agilent high-resolution mass spectrometer (models G6520A, G6520B, G6530A, and G6224A). A Waters Acquity UPLC BEH Amide column (2.1mm x 50mm, 1.7lm particle size; Waters, Milford, Massachusetts) maintained at 40C was applied for separation of metabolites using a 6.5min solvent gradient with 0.1% formic acid in water and 0.1% formic acid in acetonitrile (1.0ml/min flow rate). Data were acquired using MassHunter Acquisition software (version B 04.00, Agilent Technologies). The extracted ion chromatogram (EIC) areas for ORN, CYSS, and their respective spike-in C13-standards were determined using the Agilent MassHunter Quantitative Analysis software, version B.05.00 or newer (Agilent Technologies), and data were normalized as described in Palmer et al. (2017).
With `ClC1=C(Cl)[C@]2(Cl)[C@@H]3[C@@H]4C[C@@H]([C@H]5O[C@@H]45)[C@@H]3[C@@]1(Cl)C2(Cl)Cl`, the result was inactive.
On to `CCNc1nc(NC(C)C)nc(SC)n1`, for which the outcome was inactive.
A word on the AC50: it is the concentration giving half of the maximal activity seen. With `CCCCCCCCCC[N+](C)(C)CCCCCCCCCC`, the half-maximal activity concentration (AC50) was 1.82 µM (active).
The same measure, in the same setting: the figure for `CO/C=C(/C(=O)OC)c1ccccc1COc1cccc(C(F)(F)F)n1` is 0.0992 µM (active); for `Clc1ccc(C(c2ccccc2Cl)C(Cl)(Cl)Cl)cc1` (configuration not stated) it is 79.3 µM (active); for `C1CC2OC2CC1C1CO1` (configuration not stated) it is 79.3 µM (active).
As for `Oc1ccc(C(c2ccc(O)cc2)(C(F)(F)F)C(F)(F)F)cc1`, the result was inactive.
Consider `CCSC(=O)N(CC)C1CCCCC1`, for which the result was inactive.
Still for that read-out and setting: the entry for `CC1=C2C[C@H]3[C@@H](CC=C4C[C@@H](O)CC[C@@]43C)[C@@H]2CC[C@]12O[C@@H]1C[C@H](C)CN[C@H]1[C@H]2C` is “inactive”; for `CCOCCOC(C)=O` it is “inactive”.
Still for that read-out and setting: the entry for `C=CC(N)=O` is “inactive”; for `Cc1cc(O)ccc1Cl` it is “inactive”.
`CCCCCCCCOC(=O)c1ccccc1C(=O)OCCCCCCCC`: the outcome was inactive.
Still for that read-out and setting: the value for `O=NN(c1ccccc1)c1ccccc1` was “inactive”.
As to `C=CC(=O)NCNC(=O)C=C`, the AC50 was 65.6 µM (active).
As to `COS(=O)(=O)OC`, the result was inactive.
`Clc1ccc(C(Cl)(Cl)Cl)cc1`: the AC50 was 94.7 µM (active).
Regarding `CCC(C)c1cc([N+](=O)[O-])cc([N+](=O)[O-])c1O` (configuration not stated), the result was inactive.
Turning to `CCC(=O)O[C@H]1CC[C@H]2[C@@H]3CCC4=CC(=O)CC[C@]4(C)[C@H]3CC[C@]12C`, the AC50 was 29.5 µM (active).
Regarding `ClC1=C(Cl)[C@]2(Cl)[C@@H]3[C@H]4C[C@H]([C@@H]5O[C@H]45)[C@@H]3[C@@]1(Cl)C2(Cl)Cl`, the AC50 is 60.9 µM (active).
Take `Nn1cnnc1`: the AC50 is 0.037 µM (active).
For the compound `CCCCCCOC(=O)c1ccccc1C(=O)OCCCCCC`, the outcome was inactive.

The values are drawn from PubChem BioAssay (EPA / NIEHS).
